# Assay results as given in PubChem BioAssay (NCATS).
# Results filed as inconclusive are left out. Where a call stands in place of a potency, no number is given. The source made the active and inactive calls. Unless noted, the call rests on the fitted dose curve; in most records, active means well fitted curve in the direction sought with a large enough effect; inconclusive means small, poorly fitted or top-dose-only effect, or another doubt; inactive means no such curve, though single readings can be large; an effect the other way counts as inactive or inconclusive.
# Assays:
# [1] = Cytometric Cell-Based qHTS for Inhibitors of the mTORC1 Signaling Pathway in MEF (Tsc2-/-, p53-/-) Cells (AID 2660);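 further: Tsc2 and p53 null MEFs carrying empty vector with compound for 24 h; percent of cells above a phospho-rpS6 to PI ratio cutoff in each well; series mostly up to about 38 µM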
# Method in brief: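 Immunofluorescence qHTS of rpS6 Ser235/236 phosphorylation: MEFs (Tsc2-/-, p53-/-) treated 24 h, 37 C, in DMEM + 10% FBS. Alexa-488 signal normalized to PI count, referenced to rapamycin (7.5 nM) and DMSO; PI cell number recorded for viability.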
# [2] = High Content Imaging Cell-Based qHTS for Inhibitors of the mTORC1 Signaling Pathway in MEF (Tsc2-/-, p53-/-) Cells (AID 2666);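 further: percent of cells scored positive for phospho-rpS6 Ser235/236 immunostaining by imaging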
# Method in brief: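 Inhibition of rpS6 phosphorylation is measured by immunofluorescence imaging in empty-vector Tsc2-/-, p53-/- mouse embryonic fibroblasts after 24 hrs compound exposure at 37 degree Celsius. Results are reported as % positive cells per well.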
# [3] = High Content Imaging Cell-Based qHTS for Inhibitors of the mTORC1 Signaling Pathway in MEF Cells (AID 2667); further: potency means the concentration at half of the fitted maximal effect
# Method in brief: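 Fixed-cell imaging of phospho-S6 (Ser235/236, Alexa-488) after 24 hrs of compound treatment at 37 degree Celsius. Signal was normalized to Hoechst, and thresholds from the highest and lowest wells split cells into % active versus % non-active.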
# [4] = biological target: Ubiquitin carboxyl-terminal hydrolase 2 (Homo sapiens) (UniProt O75604); assay: qHTS Validation Assay for Inhibitors of Ubiquitin-specific Protease USP2a Using CHOP2 as the Reporter (AID 463106)
# Method in brief: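 Inhibition is expressed relative to NEM as the full-inhibition control, with concentration-response curves classed by fit quality, magnitude and activity. Enzyme (USP2 core, 10nM) meets 25nM Ub-CHOP2 after compound preincubation; readings are taken at 60min.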
# [5] = biological target: DNA polymerase III PolC-type (Bacillus subtilis (strain 168)) (UniProt P13267); assay: qHTS Validation Assay for the Inhibitors of DNA Replication in Gram-Positive Bacteria (AID 485295);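 further: reconstituted holoenzyme with PolC plus beta clamp SSB and primase; PicoGreen fluorescence of double-stranded DNA made on primed circular M13 template; series mostly up to about 57 µM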
# Method in brief: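 PicoGreen fluorescence (ex 480–485/em 535–540 nm) reports dsDNA synthesized on ssM13Gori template with dNTPs/NTPs. Enzyme: holoenzyme rebuilt from purified PolC, beta subunit, SSB and primase. Compound preincubated before substrate addition; RT throughout.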
# [6] = biological target: Tumor susceptibility gene 101 protein (Homo sapiens) (UniProt Q99816); assay: qHTS Validation Assay for Iinhibitors of HIV-1 Budding by Blocking the Interaction of PTAP/TSG101 (AID 485342; calls by dose curve)
# Method in brief: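 FP read-out: FITC-PTAP peptide, 50 nM final, binding Tsg101 binding domain, 10 uM final; 20 min r.t.; 10 mM HEPES pH 7.5, 0.15 M NaCl, 0.01% Tween 20, 3 mM EDTA, 0.1 mM TCEP.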
# [7] = qHTS Validation Assay to Find Inhibitors of Chronic Active B-Cell Receptor Signaling (AID 485345; active means well fitted curve in the direction sought with a large enough effect in the main read-out, with a control signal flat, not every such curve was filed as active)
# Method in brief: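 TMD8 ABC-DLBCL cells with dox-inducible green luciferase–IκBα fusion and red native luciferase; compounds 46 uM–3 nM, 4 h at 37C with doxycycline in 0.5% FBS IMDM. Green/red ratio normalized to basal and 10 uM MG-132.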
# [8] = Cytometry Cell-Based qHTS for Inhibitors of the mTORC1 Signaling Pathway in MEF cells (AID 2668); further: potency means the concentration at half of the fitted maximal effect
# Method in brief: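 Read-out: phospho-rpS6 Ser235/236 immunofluorescence normalized to propidium iodide intensity, scored as % active cells against a rapamycin (7.5 nM) threshold. Cells: Tsc2-/-, p53-/- MEFs stably expressing WT Tsc2, compound-treated 24 hrs at 37 degree Celsius.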
# [9] = Validation screen for small molecules that induce DNA re-replication in MCF 10A normal breast cells (AID 463097); further: nearly all actives have a fitted effect of over 60% in size; further: potency means the concentration at half of the fitted maximal effect
# Method in brief: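 250 MCF 10A cells/well; compound pin-transferred; 48 hr, 37 C, 5% CO2; Hoechst 40 min; imaged 405/500-530 nm. Hits = more high-intensity nuclei.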
# Chain of DNA polymerase III PolC-type (Bacillus subtilis (strain 168)) (P13267 whole entry, looked up): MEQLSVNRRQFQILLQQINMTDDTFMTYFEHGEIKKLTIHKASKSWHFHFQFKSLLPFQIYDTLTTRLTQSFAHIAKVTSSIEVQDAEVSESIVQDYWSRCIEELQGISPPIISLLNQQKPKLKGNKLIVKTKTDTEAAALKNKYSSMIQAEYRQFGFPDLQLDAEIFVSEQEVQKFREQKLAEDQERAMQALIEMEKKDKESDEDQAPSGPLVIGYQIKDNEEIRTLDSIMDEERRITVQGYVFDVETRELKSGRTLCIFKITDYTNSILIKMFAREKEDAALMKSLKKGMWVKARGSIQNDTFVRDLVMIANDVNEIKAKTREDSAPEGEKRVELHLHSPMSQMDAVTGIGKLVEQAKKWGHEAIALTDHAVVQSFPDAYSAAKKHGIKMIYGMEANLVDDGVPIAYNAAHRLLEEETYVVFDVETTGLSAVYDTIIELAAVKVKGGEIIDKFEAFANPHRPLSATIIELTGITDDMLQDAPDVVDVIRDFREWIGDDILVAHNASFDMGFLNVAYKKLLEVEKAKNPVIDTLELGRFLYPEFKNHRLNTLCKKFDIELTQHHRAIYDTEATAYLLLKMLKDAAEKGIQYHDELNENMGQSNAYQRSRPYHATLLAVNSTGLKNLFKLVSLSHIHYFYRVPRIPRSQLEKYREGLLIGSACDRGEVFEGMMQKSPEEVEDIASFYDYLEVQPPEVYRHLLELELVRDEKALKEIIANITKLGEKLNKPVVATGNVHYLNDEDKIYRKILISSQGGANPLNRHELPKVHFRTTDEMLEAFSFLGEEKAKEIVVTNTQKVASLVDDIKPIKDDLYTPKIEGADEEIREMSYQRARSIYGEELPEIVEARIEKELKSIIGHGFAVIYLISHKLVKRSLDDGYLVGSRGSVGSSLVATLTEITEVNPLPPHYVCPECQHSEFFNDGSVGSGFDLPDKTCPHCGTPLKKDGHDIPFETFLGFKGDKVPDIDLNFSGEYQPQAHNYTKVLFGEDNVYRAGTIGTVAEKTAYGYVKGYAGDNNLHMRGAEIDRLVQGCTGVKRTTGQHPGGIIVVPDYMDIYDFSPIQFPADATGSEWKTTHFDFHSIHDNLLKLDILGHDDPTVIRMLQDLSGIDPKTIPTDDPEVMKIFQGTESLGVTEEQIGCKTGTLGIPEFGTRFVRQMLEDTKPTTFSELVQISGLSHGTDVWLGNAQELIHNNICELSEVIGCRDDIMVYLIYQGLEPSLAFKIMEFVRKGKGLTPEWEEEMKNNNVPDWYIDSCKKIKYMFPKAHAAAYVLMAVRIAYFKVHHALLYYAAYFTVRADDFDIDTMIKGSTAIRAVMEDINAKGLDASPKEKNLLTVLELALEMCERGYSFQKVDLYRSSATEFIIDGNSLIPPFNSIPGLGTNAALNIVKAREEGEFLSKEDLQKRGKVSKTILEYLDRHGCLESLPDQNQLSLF
# Chain of Tumor susceptibility gene 101 protein (Homo sapiens) (Q99816 whole entry, looked up, the tested form may be a part): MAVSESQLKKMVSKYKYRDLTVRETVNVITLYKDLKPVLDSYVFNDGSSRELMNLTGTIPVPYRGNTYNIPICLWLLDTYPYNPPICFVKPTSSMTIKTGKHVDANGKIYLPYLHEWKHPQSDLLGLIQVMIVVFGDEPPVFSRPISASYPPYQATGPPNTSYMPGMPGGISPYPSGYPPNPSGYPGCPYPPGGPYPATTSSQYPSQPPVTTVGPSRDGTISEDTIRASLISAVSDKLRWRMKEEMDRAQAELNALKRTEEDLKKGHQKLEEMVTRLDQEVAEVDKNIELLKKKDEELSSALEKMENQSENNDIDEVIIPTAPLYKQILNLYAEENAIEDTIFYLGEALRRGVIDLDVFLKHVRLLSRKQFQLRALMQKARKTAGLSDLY
# Chain of Ubiquitin carboxyl-terminal hydrolase 2 (Homo sapiens) (O75604 whole entry, looked up): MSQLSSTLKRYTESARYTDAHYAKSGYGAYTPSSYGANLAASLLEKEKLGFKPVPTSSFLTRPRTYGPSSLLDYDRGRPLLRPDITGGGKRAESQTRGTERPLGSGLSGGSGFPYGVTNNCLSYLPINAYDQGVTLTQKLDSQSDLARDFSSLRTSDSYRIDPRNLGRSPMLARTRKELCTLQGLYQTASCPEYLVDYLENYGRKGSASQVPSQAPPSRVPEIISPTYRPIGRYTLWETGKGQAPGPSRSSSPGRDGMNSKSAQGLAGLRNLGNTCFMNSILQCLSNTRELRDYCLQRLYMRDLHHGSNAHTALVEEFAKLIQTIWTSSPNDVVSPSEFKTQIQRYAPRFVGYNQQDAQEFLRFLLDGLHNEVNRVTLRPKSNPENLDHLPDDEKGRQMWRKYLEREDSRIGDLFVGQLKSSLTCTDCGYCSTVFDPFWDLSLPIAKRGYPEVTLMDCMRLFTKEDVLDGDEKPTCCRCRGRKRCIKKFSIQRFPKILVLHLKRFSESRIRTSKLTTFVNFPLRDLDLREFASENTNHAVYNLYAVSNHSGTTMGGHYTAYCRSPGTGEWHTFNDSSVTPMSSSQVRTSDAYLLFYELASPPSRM
Structure (SMILES),outcome [1],Potency [2],Potency [3],Potency [4],Potency [5],outcome [6],outcome [7],Potency [8],Potency [9]
NC(=O)c1cc[n+](CC2=C(C(=O)O)N3C(=O)[C@@H](NC(=O)[C@@H](c4ccccc4)S(=O)(=O)[O-])[C@H]3SC2)cc1,inactive,inactive,inactive,inactive,inactive,inactive,inactive,,
CNC(=O)c1cc2c(cn1)[nH]c1ccccc12,inactive,inactive,,inactive,,inactive,inactive,inactive,inactive
COc1ccc(-c2ccc(N)[n+](CCCC(=O)O)n2)cc1,inactive,inactive,,inactive,inactive,inactive,inactive,inactive,inactive
Cc1nc(N=Nc2cc(S(=O)(=O)O)c3cc([N+](=O)[O-])cc(S(=O)(=O)O)c3c2)c(COP(=O)(O)O)c(C=O)c1O,inactive,inactive,,inactive,,inactive,inactive,inactive,inactive
CCN(c1nc(N)c(C(=O)N=C(N)N)nc1Cl)C(C)C,inactive,inactive,inactive,inactive,inactive,inactive,inactive,,
O=C(O)c1cccnc1C(=O)O,inactive,inactive,,inactive,inactive,inactive,inactive,inactive,inactive
COc1ccc(CCn2nnnc2C2(c3ccc(C)cc3)CC2)cc1,inactive,inactive,,inactive,inactive,inactive,inactive,inactive,
c1ccc(C(NCCNC(c2ccccc2)c2ccccc2)c2ccccc2)cc1,inactive,inactive,,inactive,inactive,inactive,,18.5 µM (active),
NCC(O)c1ccc(O)c(O)c1 (stereo not drawn),inactive,inactive,inactive,inactive,,inactive,inactive,,
CCn1c(=O)[nH]c2cc(Cl)c(Cl)cc21,inactive,inactive,inactive,inactive,inactive,inactive,,,
NC(N)=[N+]1CCc2ccccc2C1,inactive,inactive,,inactive,inactive,inactive,inactive,inactive,inactive
O=C(O)Cc1ccc(O)c(O)c1,inactive,inactive,,inactive,inactive,inactive,inactive,inactive,
Brc1c(Br)c(Br)c2[nH]cnc2c1Br,inactive,inactive,inactive,inactive,inactive,inactive,,,
NC(=Nc1ccccc1)NC(=O)c1nc(Cl)c(N)nc1N,inactive,inactive,,inactive,inactive,inactive,,inactive,14.1 µM (active)
Cn1ccnc1,inactive,inactive,,inactive,inactive,inactive,inactive,inactive,inactive
O=C(O)C1CCCNC1 (stereo not drawn),inactive,inactive,,inactive,inactive,,inactive,inactive,inactive
CN1CCCC1CCOC(C)(c1ccccc1)c1ccc(Cl)cc1 (stereo not drawn),inactive,inactive,14.7 µM (active),inactive,inactive,inactive,,,
C=CCNc1ncnc2ccc(Br)cc12,inactive,inactive,inactive,inactive,inactive,inactive,,,
Cc1cc2c(cc1Cl)N(C(=O)Nc1ccnc3ccccc13)CC2,inactive,inactive,,inactive,inactive,inactive,inactive,inactive,inactive
C=CC[C@H](N)C(=O)O,inactive,inactive,,inactive,inactive,inactive,inactive,inactive,inactive
O=C(O)C1=CCNCC1,inactive,inactive,,inactive,inactive,inactive,inactive,inactive,inactive
CN1C2CCC1CC(OC(c1ccccc1)c1ccccc1)C2 (stereo not drawn),inactive,inactive,inactive,inactive,,inactive,inactive,,
CC#CCOC(=O)c1c(C)nc2sc3c(c2c1N)CCC(O)C3 (stereo not drawn),inactive,inactive,,inactive,inactive,inactive,inactive,inactive,
Cc1nc2n(c(=O)c1CCN1CCC(c3noc4cc(F)ccc34)CC1)CCCC2O (stereo not drawn),inactive,inactive,inactive,inactive,inactive,inactive,inactive,,
Cc1ccc([N+](=O)[O-])cc1S(=O)(=O)N(C)C,inactive,inactive,,inactive,,,,inactive,inactive
CN1CC(O)C(O)C(O)C1CO (stereo not drawn),inactive,inactive,inactive,inactive,inactive,inactive,inactive,,
O=C1C2C=CC=CC2=NC(=S)N1CCN1CCC(=C(c2ccc(F)cc2)c2ccc(F)cc2)CC1 (stereo not drawn),inactive,inactive,inactive,inactive,inactive,inactive,inactive,,
NS(=O)(=O)c1cccc2c1c([N+](=O)[O-])cc1nc(O)c(O)nc12,inactive,inactive,,inactive,,inactive,,inactive,inactive
